The results in this text go back to PubChem BioAssay (NCI).

Structures are written as SMILES. Compounds without any hit were thinned out: in the full panel of roughly 83,000, 20% have a hit.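 The endpoint reported here, percent growth, reads 100 for growth as untreated, 0 for no net growth and -100 for all cells dead.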 Values without a mark were called inactive. Activity calls are given as the source filed them.

In this assay the test system is SNB-19 CNS. As to the kind of experiment: NCI-60 one-dose screen, 48 h (100 = growth as untreated, 0 = no growth, -100 = all killed). The settings on record: 10 µM. The method, then: Growth inhibition of the SNB-19 human tumor cell line is measured as a screen for anti-cancer activity. Cells are grown in 96 well plates and exposed to the test compound for 48 hours. Compounds are tested at a single concentration, which is 10^-5 M for most compounds. The reported endpoint is percent growth (GI% or GIPRCNT), where numbers from 0 - 100% represent growth inhibition, and numbers from -100% - 0 represent cell death. For example, a value of 40 represents 60% growth inhibition. A value of 0 means no net growth occurred over the course of the experiment. A value of -40 indicates 40% of cells at the beginning of the experiment died by the end of the experiment. A value of -100 means all cells are dead at the end of the experiment.
NCI-60 Human Tumor Cell Lines Screen was performed using the standard one-dose NCI protocol, which is described in more detail at https://dtp.cancer.gov/discovery_development/nci-60/default.htm.
Compounds with GIPRCNT values below 10 were considered active. Activity score was based on GIPRCNT using the following formula: […]
Score is 0 for GIPRCNT values of 100 or above, 50 for GIPRCNT values of 0, and 100 for GIPRCNT values of -100.
For the molecule `Cc1ccc(C2C=C(c3ccc(Cl)cc3)N=C3SC=CN32)c(Br)c1` (stereo not given), the growth was 74.2%.
Turning to `COc1ccc(-c2nc(-c3ccccc3)c(-c3ccccc3)[nH]2)cc1OC1CCCC1`, the growth was 66.4%.
As to `c1ccc(OCCC[P+](c2ccccc2)(c2ccccc2)c2ccccc2)cc1`, the growth is 12.7%.
The figure for `COc1ccc(N2CCN(c3nc(-c4ccccc4)c(C#N)c(=O)[nH]3)CC2)cc1` is 103%; for `COc1ccc(COC(=O)CC(C)C)cc1` it is 103%.
In the case of `COc1ccc(-c2ccccc2)cc1C(=O)c1ccc(-c2ccccc2)cc1`, the growth is 81.3%.
The figure for `c1ccc(CNc2nc(Nc3ccc(-c4nc5ccccc5[nH]4)cc3)c3cn[nH]c3n2)cc1` is 36.3%; for `COc1cccc2c1O/C(=C\c1ccc([N+](=O)[O-])s1)C2=O` it is 86.6%.
The figure for `COCCNCC(O)Cn1c2ccc(Cl)cc2c2cc(Cl)ccc21` (stereo not given) is 24%.
In the case of `Cc1ccc(C(=O)O)c(N)c1C`, the growth is 107%.
The figure for `CCN(Cc1ccccc1)C1CCN(Cc2cc(Br)ccc2O)CC1` is 65.7%; for `O=C1CC(c2cccc(-c3cccnc3)c2)=Nc2ccc(Br)cc2N1` it is 62.9%.
Regarding `O=C1CC[C@@H](C(=O)N[C@H]2CSSC[C@@H](C(=O)NCCc3ccccc3)NC(=O)[C@H](Cc3ccccc3)NC(=O)[C@@H]3CCCN3C(=O)[C@@H]3CCCN3C2=O)N1`, the growth was 102%.
Regarding `FC(F)(F)c1ccc(-c2cnc(Cl)nc2NCc2cc(C(F)(F)F)cc(C(F)(F)F)c2)cc1`, the growth was 14.8%.
The figure for `N#CN1CC[C@H](C(=O)Nc2ncc(-c3ccncc3)s2)C1` is 9.6% (active).
Under `COc1cc(C2C=C(c3ccc(Cl)c(Cl)c3)N=C3SC(C)=CN32)cc(OC)c1OC` (stereo not given) stands 79.5%; under `CC1(C)CNC(=O)N1`, 103%; under `CCCCc1ccc(NC(=O)N(CCCl)N=O)cc1`, 88.5%.
The figure for `CC(=O)OC1Oc2ccccc2-c2oc(=O)c(-c3cc(=O)oc4cc(O)ccc34)cc21` (stereo not given) is 95%; for `O=C(COc1ccc(Cl)cc1Cl)Oc1coc(CSc2nc3ccccc3s2)cc1=O` it is 103%.
Take `Nc1ccc(C2=CC(c3ccc(Cl)cc3)N3C=CSC3=N2)cc1` (stereo not given): the growth was -65.2% (active).
As to `COc1ccc(-c2nc(NC(=O)CS(=O)(=O)c3ccc(F)cc3)sc2C)cc1`, the growth is 86.8%.
The figure for `Cc1ccc([P+](Cc2ccc([N+](=O)[O-])cc2)(c2ccc(C)cc2)c2ccc(C)cc2)cc1` is 57.6%; for `O=c1[nH]c(=O)n(C2C[C@@H](O)[C@@H](CO)O2)cc1F` (stereo not given in full) it is 41.6%; for `C/C=C\COc1cc(C)c(Cl)cc1Cl` it is 97.3%.
Regarding `COc1ccc(S(=O)(=O)Nc2ccc(OCc3nnc(-c4ccc(Cl)cc4)o3)c(F)c2)cc1`, the growth was 65.8%.
Under `COc1cccc(C2(C)Nc3ccccc3-c3nc4ccccc4n32)c1` (stereo not given) stands 105%; under `COc1ccc(C2CC(c3ccc(-c4ccccc4)cc3)=NN2c2ccc(S(N)(=O)=O)cc2)cc1` (stereo not given), 65.2%.
Under `COc1ccc(-c2cc(/C=C/C(=O)c3ccc(N)cc3)[nH]n2)cc1OC` stands 51.6%.
The figure for `CN(C)c1ccc2c(c1)OC(N)=C(C#N)C2c1ccc2c(c1)CCCN2C` (stereo not given) is 33.3%; for `O=[N+]([O-])c1ccc(-c2nc(-c3ccccc3)c(-c3ccccc3)n2-c2ccccc2)cc1` it is 65.9%.
For `CCN(CC)CC(O)Cc1ccc(OC)cc1` (stereo not given), the growth is 109%.
The figure for `COc1nc2c(c(=O)[nH]1)C(c1ccc(Oc3ccnc4cc(Cl)ccc34)c(OC)c1)C=C(c1cc(OC)c(OC)c(OC)c1)N2` (stereo not given) is 89.1%; for `COC(=O)[C@]12CC[C@@H](C)[C@H](C)[C@@H]1C1=CC[C@@H]3[C@@]4(C)C[C@@H](O)[C@H](O)[C@@](C)(CO)[C@@H]4[C@H](O)C[C@@]3(C)[C@]1(C)CC2` it is -23.4% (active); for `CCN1CCN(c2ccc(Nc3ncnc4c3nnn4CCc3cc(OC)cc(OC)c3)cc2)CC1` it is 94%.
The figure for `CCc1cc2n(n1)-c1ncc(C(=O)OC)cc1Oc1ccccc1-2` is 109%.
The figure for `O=C1/C(=C/c2ccc(O)cc2)Cc2ccc(Cl)cc21` is 93.9%.
As for `C/C(=N/NC(=O)c1sc(=S)n(C)c1N)c1cc2cc(Cl)ccc2o1`, the growth was 98.8%.
Under `COc1ccc(C(=O)/C=C/c2cc(-c3ccc4c(c3)OCO4)n[nH]2)cc1OC` stands 47.1%; under `O=C(N/N=C\c1cc(Cl)ccc1O)c1ccncc1`, 62%.
